Results filed as inconclusive are left out. Active and inactive are the calls of the source. Calls come from the whole dose curve; as a rule, active = well fitted inhibition curve with a large enough effect; inconclusive = small, poorly fitted or top-dose-only effect; inactive = flat fitted curve, though single readings scatter. *1 amine or outer side, *2 acyl side, *3 side chain or, on linkers, in order; H or OH if unused. Where a SMILES comes first, the peptide text is derived from it. Bridges are numbered along the chain shown (N, C = ends). [ ]: non-standard residue; d: D form. The star is where a group is joined. ξ: configuration not given here. X10 = NC1=NCCC(C(N[*:1])C(=O)[*:2])N1; ΔAla(3-NHCONH2) = NC(=O)NC=C(N)C(=O)O; ξβ3hOrn = NCCCC(N)CC(=O)*; Dap = NC[CH](N)C(=O)O
Each compound was assayed on Zika virus NS2B-NS3 protease (assay: Primary screen GU AMC qHTS for Zika virus inhibitors (AID 1347154;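 note: 0% = no-inhibitor control and -100% = no-enzyme control; nearly all actives have a fitted effect of over 70% in size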)). Details: Zika NS2B-NS3 unlinked protease, AMC fluorogenic substrate; series mostly up to 54.1 µM; activity change, negative = inhibition: at the top concentration.
In short: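 Unlinked Zika NS2B hydrophilic domain/NS3 protease domain noncovalent complex (25 nM final) in 10 mM Tris-HCl pH 8.0, 0.01% Tween 20, with AMC peptide substrate. Fluorescence (ex 340, em 450 nm) change over 15 min, room temperature; percent inhibition fitted to 4-parameter Hill equation.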

| SMILES | activity change, negative = inhibition |
| --- | --- |
| CCOC(=O)C(=O)CCCCCCl | 0.643% (inactive) |
| O=[N+]([O-])c1cncn1CCN1CCOCC1 | -5.82% (inactive) |
| c1ccc2c(c1)CCc1ccccc1N2 | -11.9% (inactive) |
| COc1cc2nc(Cl)nc(N)c2cc1OC | 11.2% (inactive) |
| CC(=O)/C=C/C=C1/C2CCC(C2)C1(C)C (configuration not stated) | -3.04% (inactive) |
| O=S(=O)(O)c1ccc2nc(-c3ccccc3)[nH]c2c1 | -11.1% (inactive) |
| CC(=O)N[C@@H](CO)C(=O)N[C@@H](CC(=O)O)C(=O)N[C@@H](CCCCN)C(=O)N1CCC[C@H]1C(=O)O (Ac-SDKP-OH) | -4.32% (inactive) |
| CNC(=O)c1cnn(-c2nc(N)c3ncn([C@@H]4O[C@H](CO)[C@@H](O)[C@H]4O)c3n2)c1 | -5.9% (inactive) |
| O=C(CCC1CCN(Cc2ccccc2)CC1)c1ccc2c(c1)NCCCC2 | -9.04% (inactive) |
| Cc1ccc(C(=O)C(=O)O)cc1C | 5.18% (inactive) |
| CN1CCC(=C2c3ccccc3CCc3cccnc32)CC1 | -0.254% (inactive) |
| NC(=O)NC1N=C([O][Al])NC1=O (configuration not stated) | 0.538% (inactive) |
| CCN(CC)CCOc1ccc(/C(=C(\Cl)c2ccccc2)c2ccccc2)cc1 | -14.7% (inactive) |
| O=C(O)CNC(=O)CNC(=O)CNC(=O)CSC(=O)c1ccccc1 | -1.51% (inactive) |
| CC(=O)OC[C@H]1O[C@@H](OC(C)=O)[C@H](OC(C)=O)[C@@H]1OC(C)=O | 2.32% (inactive) |
| CN(C)CCCOC1(Cc2ccccc2)CCCCCC1 | 1.07% (inactive) |
| COc1cc(C(=O)NC2CCCNC2)cc(OC)c1OC (configuration not stated) | -0.695% (inactive) |
| Nc1ncnc2c1ncn2Cc1c(F)cccc1Cl | -3.98% (inactive) |
| CC(=O)[C@H]1CC[C@H]2[C@@H]3C=CC4=CC(=O)CC[C@@]4(C)[C@@H]3CC[C@]12C | 0.0062% (inactive) |

| SMILES | activity change, negative = inhibition |
| --- | --- |
| NS(=O)(=O)c1ccc(N2CCCCS2(=O)=O)cc1 | 1.19% (inactive) |
| Cc1c(N)cccc1C(F)(F)F | 6.71% (inactive) |
| Cc1ccc(/C=N/n2c(-c3ccccc3)csc2=S)cc1 | -8.26% (inactive) |
| Cc1[nH]cnc1-c1ccc(Cl)cc1 | 5.95% (inactive) |
| O=C(O)[C@H](O)[C@@H](O)[C@H](O[C@@H]1O[C@H](CO)[C@H](O)[C@H](O)[C@H]1O)[C@H](O)CO | -2.59% (inactive) |
| O=C1Nc2cc(Cl)ccc2Oc2ccccc21 | 2.12% (inactive) |
| COc1cc2c(cc1OC)CN(C(=O)[C@H](C)N[C@@H](CCc1ccccc1)C(=O)O)[C@H](C(=O)O)C2 | -1.93% (inactive) |
| COc1ccc2c(c1)c(CC(=O)OC/C=C(\C)CC/C=C(\C)CCC=C(C)C)c(C)n2C(=O)c1ccc(Cl)cc1 | -12.3% (inactive) |
| Cc1ccc(-c2ccccc2C#N)cc1 | -4.98% (inactive) |
| CC(C(=O)O)c1ccc(/C=C2\CCCCC2=O)cc1 (configuration not stated) | -4.01% (inactive) |
| C1=CC2C3C=CC(C3)C2C1 (configuration not stated) | 0.367% [at 104 µM] (inactive) |
| CC(C)C[C@@H]1[C@H](c2ccccc2)OC(=O)N1CCCN1CCCCCC1 | -0.466% (inactive) |
| CCCCCOc1ccccc1/C(=C\SC)n1ccnc1 | -8.08% (inactive) |
| NC(=O)NS(=O)(=O)c1ccc(Cl)cc1 | 2.8% (inactive) |
| NCCCC(N)CC(=O)NCC1NC(=O)C(CO)NC(=O)C(N)CNC(=O)C(C2CCN=C(N)N2)NC(=O)C(=CNC(N)=O)NC1=O (stereo not drawn) (H-[Dap]S[Dap](ξβ3hOrn)[ΔAla(3-NHCONH2)][X10]; lactam 1-C; configuration not given here) | -2.82% [at 0.59 µM] (inactive) |
| N#CSCC(=O)O | 3.82% (inactive) |
| O=C(NN1CCCC1)NS(=O)(=O)c1ccc(Cl)cc1 | -4.07% (inactive) |
| Nc1c(NC/C=C\COc2cc(CN3CCCCC3)ccn2)c(=O)c1=O | -2.44% [at 25.8 µM] (inactive) |

Source: PubChem BioAssay (NCATS)
